From PubChem BioAssay (EPA / NIEHS)
Active and inactive are the calls of the source. Rule for the calls: active = hit-call score of the fitted dose curve at least 0.9, where 1 is the maximum; inactive = score below 0.9.

What was measured:
Details in all cases: mRNA level, 48 h; actives raise or lower the signal
[1] = read-out: Forkhead box O1 (FOXO1), FOXO1 (gene 2308); assay: LTEA_HepaRG_FOXO1: Life Technologies and Expression Analysis (LTEA) Assay for Forkhead box O1 (FOXO1) using HepaRG (AID 2283456)
Outline: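 Using one lot of HepaRG hepatic cells kept in 0.5% DMSO, the team applied test chemicals in duplicate, half-log dilutions from 100 uM, for 48 h. Expression, normalised to ACTB/GAPDH/POLR2A, was compared with vehicle in either direction.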

[2] = read-out: growth arrest and DNA damage 45 (GADD45A), GADD45A (gene 1647); assay: LTEA_HepaRG_GADD45A: Life Technologies and Expression Analysis (LTEA) Assay for growth arrest and DNA damage 45 (GADD45A) using HepaRG (AID 2283458)
Outline: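 Transcript induction or loss, quantified by TaqMan qRT-PCR against three housekeeping genes, is the read-out. HepaRG cells received chemicals for 48 h across eight half-log concentrations from 100 uM in 0.5% DMSO; gain and loss fitted relative to DMSO.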

[3] = read-out: Forkhead box O3 (FOXO3), FOXO3 (gene 2309); assay: LTEA_HepaRG_FOXO3: Life Technologies and Expression Analysis (LTEA) Assay for Forkhead box O3 (FOXO3) using HepaRG (AID 2283459)
Outline: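 Gene-expression endpoint: FOXO3 transcript level by qRT-PCR in HepaRG cultures treated 48 h with chemicals up to 100 uM (half-log, 0.5% DMSO vehicle).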

[4] = read-out: ABC Transporter (ABCB1), ABCB1 (gene 5243); assay: LTEA_HepaRG_ABCB1: Life Technologies and Expression Analysis (LTEA) Assay for ABC Transporter (ABCB1) using HepaRG (AID 2283460)
Outline: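 Human liver HepaRG line treated 48 h with up to 100 uM compound (eight half-log points, 0.5% DMSO); ABCB1 mRNA change fitted bidirectionally against DMSO controls.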

[5] = read-out: growth arrest and DNA damage 45 (GADD45B), GADD45B (gene 4616); assay: LTEA_HepaRG_GADD45B: Life Technologies and Expression Analysis (LTEA) Assay for growth arrest and DNA damage 45 (GADD45B) using HepaRG (AID 2283461)
Outline: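 Human HepaRG monolayers receive chemicals for 48 h at eight half-log concentrations, highest 100 uM, in 0.5% DMSO. Expression is measured by TaqMan qRT-PCR and normalized to ACTB, GAPDH and POLR2A.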

[6] = read-out: ABC Transporter (ABCC3), ABCC3 (gene 8714); assay: LTEA_HepaRG_ABCC3: Life Technologies and Expression Analysis (LTEA) Assay for ABC Transporter (ABCC3) using HepaRG (AID 2283462)
Outline: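 Transcriptional change of ABCC3 in HepaRG after 48 h treatment, determined by qRT-PCR normalized to endogenous controls. Concentrations spanned eight half-log steps to 100 uM in 0.5% DMSO.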

[7] = read-out: ABC Transporter (ABCB11), ABCB11 (gene 8647); assay: LTEA_HepaRG_ABCB11: Life Technologies and Expression Analysis (LTEA) Assay for ABC Transporter (ABCB11) using HepaRG (AID 2283463)
Outline: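 Using HepaRG cultures held in 0.5% DMSO, chemicals were tested at half-log dilutions from 100 uM for 48 h. Induction or suppression of ABCB11 mRNA, normalized to ACTB, GAPDH and POLR2A, was fitted bidirectionally against vehicle.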

[8] = read-out: ABC Transporter (ABCC2), ABCC2 (gene 1244); assay: LTEA_HepaRG_ABCC2: Life Technologies and Expression Analysis (LTEA) Assay for ABC Transporter (ABCC2) using HepaRG (AID 2283464)
Outline: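 After plating and 48 h culture, HepaRG medium is replaced with serum-free induction medium and chemicals are added (8 concentrations, max 100 uM, 0.5% DMSO) for 48 h. Total RNA then undergoes qRT-PCR for ABCC2 with housekeeping normalization.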

[9] = read-out: Broad substrate specificity ATP-binding cassette transporter ABCG2 (Homo sapiens) (UniProt Q9UNQ0); assay: LTEA_HepaRG_ABCG2: Life Technologies and Expression Analysis (LTEA) Assay for ABC Transporter (ABCG2) using HepaRG (AID 2283465)
Outline: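 Gene expression of ABCG2 in HepaRG liver cells is quantified by qRT-PCR following 48 h exposure across an eight-point series topping at 100 uM. Values come from bidirectional fitting relative to DMSO vehicle.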

[10] = read-out: Peroxisomal acyl-coenzyme A oxidase 1 (ACOX1) gene, ACOX1 (gene 51); assay: LTEA_HepaRG_ACOX1: Life Technologies and Expression Analysis (LTEA) Assay for Peroxisomal acyl-coenzyme A oxidase 1 (ACOX1) gene using HepaRG (AID 2283467)
Outline: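 Human HepaRG hepatic cultures, 48 h treatment with test chemicals up to 100 uM. ACOX1 expression read by qRT-PCR relative to 0.5% DMSO vehicle.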

[11] = read-out: Alkaline Phosphatase, Placental (ALPP) gene, ALPP (gene 250); assay: LTEA_HepaRG_ALPP: Life Technologies and Expression Analysis (LTEA) Assay for Alkaline Phosphatase, Placental (ALPP) gene using HepaRG (AID 2283468);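 for AC50: differentiated human HepaRG liver cells in serum-free induction medium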
Outline: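 Using human liver HepaRG cells, chemicals are tested in duplicate over 48 h at half-log concentrations topping at 100 uM; phenobarbital 1 mM serves as induction control. ALPP mRNA change by qRT-PCR, bidirectional fit against vehicle.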

[12] = read-out: Bcl-2 (BAD) gene, BAD (gene 572); assay: LTEA_HepaRG_BAD: Life Technologies and Expression Analysis (LTEA) Assay for Bcl-2 (BAD) gene using HepaRG (AID 2283469)
Outline: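 Activity values reflect up- or down-regulation of BAD mRNA in human HepaRG hepatic cells treated 48 h in serum-free medium, with eight-point half-log dosing capped at 100 uM and 0.5% DMSO vehicle.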

[13] = read-out: Bcl-2 (BAX) gene, BAX (gene 581); assay: LTEA_HepaRG_BAX: Life Technologies and Expression Analysis (LTEA) Assay for Bcl-2 (BAX) gene using HepaRG (AID 2283470)
Outline: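 Cells were thawed, plated for 48 h, moved to serum-free induction medium and dosed for 48 h (highest concentration 100 uM, half-log steps, 0.5% DMSO). Total RNA was then analysed for BAX expression by qRT-PCR.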

[14] = read-out: adenosine kinase (ADK) gene, ADK (gene 132); assay: LTEA_HepaRG_ADK: Life Technologies and Expression Analysis (LTEA) Assay for adenosine kinase (ADK) gene using HepaRG (AID 2283471)
Outline: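 Differentiated HepaRG cells dosed 48 h in serum-free induction medium, 0.5% DMSO vehicle, eight half-log concentrations from 100 uM, in duplicate. ADK mRNA by TaqMan qRT-PCR normalised to ACTB, GAPDH, POLR2A; bidirectional fit versus DMSO.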

[15] = read-out: Alpha-fetoprotein (AFP) gene, AFP (gene 174); assay: LTEA_HepaRG_AFP: Life Technologies and Expression Analysis (LTEA) Assay for Alpha-fetoprotein (AFP) gene using HepaRG (AID 2283472)
Outline: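 Chemicals were tested on differentiated HepaRG cells for 48 hours at eight concentrations up to 100 uM, with 0.5% DMSO as vehicle. AFP expression was then quantified by qRT-PCR and analyzed for gain or loss relative to DMSO.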

BCL2L11 (gene 10018) = assay: LTEA_HepaRG_BCL2L11: Life Technologies and Expression Analysis (LTEA) Assay for Bcl-2 (BCL2L11) gene using HepaRG (AID 2283473)
Outline: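 Human hepatic HepaRG cultures are treated 48 h with test chemicals (maximum 100 uM, 0.5% DMSO vehicle). Expression of BCL2L11 is measured by qRT-PCR against ACTB, GAPDH and POLR2A, with activity in either direction scored relative to vehicle.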

[16] = read-out: Apolipoprotein A-V (APOA5) gene, APOA5 (gene 116519); assay: LTEA_HepaRG_APOA5: Life Technologies and Expression Analysis (LTEA) Assay for Apolipoprotein A-V (APOA5) gene using HepaRG (AID 2283474)
Outline: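 Concentration-response of APOA5 expression in HepaRG: eight half-log doses to 100 uM, 48 h, qRT-PCR normalized to ACTB/GAPDH/POLR2A, bidirectional fitting with 0.5% DMSO as baseline.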

[17] = read-out: Apoptosis regulator Bcl-2 (Homo sapiens) (UniProt P10415); assay: LTEA_HepaRG_BCL2: Life Technologies and Expression Analysis (LTEA) Assay for Bcl-2 gene using HepaRG (AID 2283475)
Outline: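 Plated human HepaRG cells are exposed to test chemicals for 48 h across eight concentrations from 100 uM downward in half-log steps (0.5% DMSO). BCL2 expression is then measured by qRT-PCR with housekeeping normalisation and fitted bidirectionally against vehicle.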

[18] = read-out: ATP-citrate lyase (ACLY), ACLY (gene 47); assay: LTEA_HepaRG_ACLY: Life Technologies and Expression Analysis (LTEA) Assay for ATP-citrate lyase (ACLY) using HepaRG (AID 2283466)
Outline: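 ACLY expression changes in human HepaRG liver cells are quantified by qRT-PCR after 48 h exposure to test chemicals (maximum 100 uM, half-log steps). Values are fitted in both directions relative to 0.5% DMSO vehicle.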

Measured: AC50

Chain of Apoptosis regulator Bcl-2 (Homo sapiens) (P10415 whole entry, looked up): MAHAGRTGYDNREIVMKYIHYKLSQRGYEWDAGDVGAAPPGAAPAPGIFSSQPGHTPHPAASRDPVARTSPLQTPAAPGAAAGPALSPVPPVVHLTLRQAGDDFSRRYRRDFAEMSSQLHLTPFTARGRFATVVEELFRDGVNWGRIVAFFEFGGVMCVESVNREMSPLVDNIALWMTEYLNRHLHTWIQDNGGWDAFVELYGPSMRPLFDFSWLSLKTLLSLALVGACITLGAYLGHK
Chain of Broad substrate specificity ATP-binding cassette transporter ABCG2 (Homo sapiens) (Q9UNQ0 whole entry, looked up): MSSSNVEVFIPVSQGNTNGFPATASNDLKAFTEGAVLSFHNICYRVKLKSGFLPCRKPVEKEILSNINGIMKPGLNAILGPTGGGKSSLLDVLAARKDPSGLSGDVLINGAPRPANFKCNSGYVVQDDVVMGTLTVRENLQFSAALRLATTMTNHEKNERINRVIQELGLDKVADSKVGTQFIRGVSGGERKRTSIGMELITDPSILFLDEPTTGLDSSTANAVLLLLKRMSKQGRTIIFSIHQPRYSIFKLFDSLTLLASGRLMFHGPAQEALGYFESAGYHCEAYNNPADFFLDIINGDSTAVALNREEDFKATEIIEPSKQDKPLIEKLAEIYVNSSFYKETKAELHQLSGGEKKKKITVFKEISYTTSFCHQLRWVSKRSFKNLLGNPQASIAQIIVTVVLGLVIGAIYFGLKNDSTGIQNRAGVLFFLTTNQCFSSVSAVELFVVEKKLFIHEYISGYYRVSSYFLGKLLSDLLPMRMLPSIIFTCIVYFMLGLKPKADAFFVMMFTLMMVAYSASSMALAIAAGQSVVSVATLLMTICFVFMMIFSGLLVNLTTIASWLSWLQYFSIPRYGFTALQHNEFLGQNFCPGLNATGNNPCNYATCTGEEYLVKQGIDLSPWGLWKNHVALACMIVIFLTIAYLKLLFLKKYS

CC(=O)[C@@]1(O)CC[C@H]2[C@@H]3CCC4=CC(=O)CC[C@]4(C)[C@H]3CC[C@@]21C
active: [15] 50 µM
not listed: [18]
inactive: all other assays above

O=C(O)c1[nH]n(-c2ccc(S(=O)(=O)O)cc2)c(=O)c1N=Nc1ccc(S(=O)(=O)O)cc1
not listed: [18]
inactive: all other assays above

CCc1cc(C2=C(C(=O)O)N(c3ccccc3C(F)(F)F)S(=O)(=O)c3ccccc32)cc2c1OCO2
active: [4] 3.3 µM | [7] 32.1 µM | [8] 1.64 µM | [9] 23.7 µM | [11] 30.9 µM | [13] 50 µM | [15] 65 µM | [16] 77.2 µM | [17] 79.9 µM
not listed: [18]
inactive: all other assays above

CCCCCCC(CCCCCCCCCCC(=O)OCC(COC(C)=O)OC(C)=O)OC(C)=O (stereo not given)
not listed: [18]
inactive: all other assays above

CC(C)NCC(O)c1ccc(O)c(O)c1 (stereo not given)
active: [7] 0.147 µM | [8] 0.128 µM | [9] 0.156 µM | [18] 0.182 µM | [10] 0.224 µM | [11] 0.0927 µM | [15] 0.261 µM | [17] 0.239 µM
not listed: [3]
inactive: all other assays above
